Laboratory results from PubChem BioAssay (Tox21).
“And” between values parts separate entries of the source, which are not always exact repeats. Equal entries are not always repeated. Results filed as inconclusive are left out. Where a call stands in place of a potency, no number is given. A structure can be active in one record and inactive in another. The source made the active and inactive calls. Unless noted, calls come from the whole dose curve.

Assays:
[1] = Nuclear factor erythroid 2-related factor 2/antioxidant responsive element (Nrf2/ARE) small molecule agonists: qHTS cell viability counter screen in human keratinocytes (AID 1919968; active = well fitted curve in the direction sought with a large enough effect in the repeat runs; an effect the other way counts as inactive or inconclusive; note: nearly all actives have a fitted effect of over 55% in size; note: potency is the fitted concentration of half-maximal effect)
In short: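 Fluorescence read-out from CellTiter-Fluor after 1 h at 37 C. Wells held HaCaT-derived ARE-luciferase reporter cells (1,500/well) treated 23 h with DMSO-dissolved compounds. Run in the same wells as the luciferase agonist read.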

[2] = Nuclear factor erythroid 2-related factor 2/antioxidant responsive element (Nrf2/ARE) small molecule agonists: luciferase reporter gene qHTS assay in human keratinocytes (AID 1919969); note: nearly all actives have a fitted effect of over 35% in size; note: potency is the fitted concentration of half-maximal effect
[3] = biological target: KiSS-1 receptor (Homo sapiens) (UniProt Q969F8); test: Human kisspeptin (KISS1R) small molecule agonists, calcium flux assay in KISS1R-HEK293 cells (AID 1920064; active = well fitted curve in the direction sought with a large enough effect in the repeat runs; an effect the other way counts as inactive or inconclusive)
KiSS-1 receptor (Homo sapiens), sequence (Q969F8 whole entry, looked up): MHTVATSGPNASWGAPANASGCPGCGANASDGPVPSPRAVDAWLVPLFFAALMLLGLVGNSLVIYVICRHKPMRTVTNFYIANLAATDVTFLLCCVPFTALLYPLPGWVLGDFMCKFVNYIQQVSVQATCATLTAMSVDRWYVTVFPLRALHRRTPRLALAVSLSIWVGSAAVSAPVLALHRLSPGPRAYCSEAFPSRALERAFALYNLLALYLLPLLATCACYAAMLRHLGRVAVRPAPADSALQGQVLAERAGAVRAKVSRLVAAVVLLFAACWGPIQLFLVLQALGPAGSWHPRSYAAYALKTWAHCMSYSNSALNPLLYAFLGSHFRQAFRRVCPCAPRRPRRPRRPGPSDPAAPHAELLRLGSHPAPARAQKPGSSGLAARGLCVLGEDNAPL
In short: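 Calcium flux read-out: kinetic fluorescence at Ex/Em=480/540, 1 s intervals over 3 min, after pin-tool compound addition to dye-loaded KISS1R-HEK293 cells. Fifteen concentrations, triplicates.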

[4] = G protein-coupled receptor (GPCR) small molecule agonists, calcium flux assay: HEK293 wild type cell line counter screen (AID 1920065)
In short: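 Agonist mode; 18 h seeding at 37 C, 1 h dye load at 37 C; compounds pinned from DMSO, ATP as positive control; kinetic fluorescence 480/540 nm, 3 min, 1 s reads; 15 concentrations, triplicate.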

[5] = p53 small molecule agonists, cell-based qHTS assay with human liver microsomes (AID 1963577);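 note: p53 response element beta-lactamase reporter cells with liver microsomes plus NADPH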
In short: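 Steps: plate p53RE-bla cells, incubate 5 h at 37 C; add compound in DMSO; add microsomes (0.5 mg/mL final) and NADPH (0.5 mg/mL final); incubate 16 h at 37 C; add LiveBLAzer, 2 h RT; read fluorescence.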

[6] = p53 small molecule agonists, cell-based qHTS assay with human liver microsomes: qHTS cell viability counter screen (AID 1963579); note: nearly all actives have a fitted effect of over 45% in size
In short: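 After the 460/530 nm beta-lactamase read, CellTiter-Glo was added to the same wells and luminescence measured after 30 min at room temperature, giving viability of p53RE-bla cells treated 16 h with compounds plus microsomes and NADPH.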

[7] = p53 small molecule agonists, cell-based qHTS assay with rat liver microsomes: qHTS cell viability counter screen (AID 1963580); note: nearly all actives have a fitted effect of over 45% in size; note: potency is the fitted concentration of half-maximal effect
In short: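 Cytotoxicity counter screen: intracellular ATP measured by CellTiter-Glo luminescence in the same wells as the beta-lactamase reporter read, on HCT-116 p53RE-bla cells exposed 16 h at 37 C to compounds with rat liver microsomes and NADPH, each 0.5 mg/mL final.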

[8] = p53 small molecule agonists, cell-based qHTS assay: qHTS cell viability counter screen (AID 1963581); note: nearly all actives have a fitted effect of over 45% in size; note: potency is the fitted concentration of half-maximal effect
In short: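 Cytotoxicity read-out: ATP-based luminescence (CellTiter-Glo, 30 min RT) measured in the same wells as the p53 reporter assay, HCT-116 p53RE-bla cells, 16 h compound exposure at 37 C.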

[9] = p53 small molecule agonists, cell-based qHTS assay (AID 1963582; active = well fitted activation curve with a large enough effect in the signal ratio in the repeat runs, not every such curve was filed as active; the % refers to the signal ratio)
In short: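 Fluorescence intensity read-out of a beta-lactamase reporter under a p53 response element. Cells were exposed to DMSO-dissolved compounds for 16 h at 37 C, then developed with FRET substrate for 2 h at RT.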

[10] = biological target: 5-hydroxytryptamine receptor 2A (Homo sapiens) (UniProt P28223); test: 5-hydroxytryptamine receptor 2A (HTR2A) small molecule antagonists, cell-based qHTS assay (AID 1963586); note: nearly all actives have a fitted effect of over 45% in size
5-hydroxytryptamine receptor 2A (Homo sapiens), sequence (P28223 whole entry, looked up): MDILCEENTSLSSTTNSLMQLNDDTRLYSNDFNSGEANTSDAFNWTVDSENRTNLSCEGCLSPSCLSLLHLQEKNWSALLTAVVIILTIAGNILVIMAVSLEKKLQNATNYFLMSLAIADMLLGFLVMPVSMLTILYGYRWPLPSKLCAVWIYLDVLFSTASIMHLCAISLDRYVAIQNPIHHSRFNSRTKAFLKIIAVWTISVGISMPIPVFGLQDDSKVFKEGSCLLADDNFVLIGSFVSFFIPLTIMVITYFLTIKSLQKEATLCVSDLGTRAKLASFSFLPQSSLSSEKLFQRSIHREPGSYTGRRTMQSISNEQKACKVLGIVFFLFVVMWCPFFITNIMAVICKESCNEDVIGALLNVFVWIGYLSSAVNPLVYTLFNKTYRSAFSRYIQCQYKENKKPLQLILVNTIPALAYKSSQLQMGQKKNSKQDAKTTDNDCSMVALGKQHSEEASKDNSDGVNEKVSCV
In short: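 CHO cells stably expressing human HTR2A were plated for 18 h at 37 C, then loaded with calcium dye for 1 h. Compounds were preincubated 5 min at room temperature before DOI (4 nM solution) was added. Kinetic fluorescence was read for 3 min.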

[11] = biological target: 5-hydroxytryptamine receptor 2A (Homo sapiens) (UniProt P28223); test: 5-hydroxytryptamine receptor 2A (HTR2A) small molecule agonists, cell-based qHTS assay (AID 1963587); note: nearly all actives have a fitted effect of over 30% in size; note: potency is the fitted concentration of half-maximal effect
In short: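 CHO cells stably expressing human HTR2A, plated 18 h, loaded with calcium dye 1 h at 37 C. Agonist mode: compounds added and intracellular calcium fluorescence recorded kinetically for 2 min at 1 sec intervals.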

[12] = biological target: Muscarinic acetylcholine receptor M1 (Homo sapiens) (UniProt P11229); test: Cholinergic receptor muscarinic 1 (CHRM1) small molecule antagonists, cell-based qHTS assay (AID 1963588); note: nearly all actives have a fitted effect of over 40% in size
Muscarinic acetylcholine receptor M1 (Homo sapiens), sequence (P11229 whole entry, looked up): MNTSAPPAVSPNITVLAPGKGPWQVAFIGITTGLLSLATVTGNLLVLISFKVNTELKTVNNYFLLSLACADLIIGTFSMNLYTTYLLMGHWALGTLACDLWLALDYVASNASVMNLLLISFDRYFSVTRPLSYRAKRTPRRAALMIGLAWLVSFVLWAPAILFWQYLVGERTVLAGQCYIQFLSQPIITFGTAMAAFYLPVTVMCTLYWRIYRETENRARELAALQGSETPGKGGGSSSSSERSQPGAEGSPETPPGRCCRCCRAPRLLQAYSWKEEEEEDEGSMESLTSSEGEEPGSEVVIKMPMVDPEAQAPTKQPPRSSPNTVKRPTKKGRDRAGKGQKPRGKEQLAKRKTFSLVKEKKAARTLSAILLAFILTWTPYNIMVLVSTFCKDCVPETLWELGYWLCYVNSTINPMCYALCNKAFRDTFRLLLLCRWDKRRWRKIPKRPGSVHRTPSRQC
In short: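 Compounds were tested at 15 concentrations in three independent runs. Dye-loaded CHRM1-CHO cells were exposed 5 min at room temperature before stimulation by acetylcholine added at 50nM. Intracellular calcium was read kinetically on FDSS for 3 min.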

[13] = cAMP Responsive Elements (CRE) small molecule agonists, cell-based qHTS assay (AID 1963590)
In short: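 Beta-lactamase reporter readout: LiveBLAzer B/G FRET substrate, 2 h at room temperature, added after 3 h compound treatment of CRE-bla HEK 293T cells at 37 C/5% CO2.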

[14] = biological target: Beta-2 adrenergic receptor (Homo sapiens) (UniProt P07550); test: Adrenergic beta2 receptor (ADRB2) small molecule antagonists, cell-based qHTS assay (AID 1963592); note: series mostly up to about 92 µM; nearly all actives have a fitted effect of over 50% in size
Beta-2 adrenergic receptor (Homo sapiens), sequence (P07550 whole entry, looked up): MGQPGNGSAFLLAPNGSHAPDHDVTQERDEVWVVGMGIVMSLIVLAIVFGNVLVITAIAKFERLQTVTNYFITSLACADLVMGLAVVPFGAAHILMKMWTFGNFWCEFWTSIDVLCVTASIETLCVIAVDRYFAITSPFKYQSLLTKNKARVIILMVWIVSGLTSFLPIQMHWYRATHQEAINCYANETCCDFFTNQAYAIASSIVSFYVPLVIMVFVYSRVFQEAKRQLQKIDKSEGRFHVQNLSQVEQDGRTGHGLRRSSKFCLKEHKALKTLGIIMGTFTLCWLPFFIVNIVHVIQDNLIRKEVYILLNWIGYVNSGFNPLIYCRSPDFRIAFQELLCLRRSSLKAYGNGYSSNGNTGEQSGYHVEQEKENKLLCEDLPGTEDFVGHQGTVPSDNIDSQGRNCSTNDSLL
In short: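 Assay format: CHO-ADRB2 cells, 18-20hr seeding at 37C/5% CO2, then compound plus 1nM isoproterenol agonist mix for 0.5hr RT. Homogeneous time-resolved fluorescence cAMP detection after 1hr, expressed as 665/615 nm ratio.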

[15] = biological target: Beta-2 adrenergic receptor (Homo sapiens) (UniProt P07550); test: Adrenergic beta2 receptor (ADRB2) small molecule agonists, cell-based qHTS assay (AID 1963593);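 note: CHO cells stably overexpressing human ADRB2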
In short: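 CHO cells stably over-expressing ADRB2 were plated overnight at 37C, then dosed with compounds plus a stimulation mix containing 100uM IBMX and 25uM Ro-20-1724 for 0.5hr at room temperature. cAMP was measured by HTRF competition, 1hr.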

[16] = biological target: D(2) dopamine receptor (Homo sapiens) (UniProt P14416); test: Dopamine D2 receptor (DRD2) small molecule agonists, cell-based qHTS assay (AID 1963594); note: nearly all actives have a fitted effect of over 35% in size
D(2) dopamine receptor (Homo sapiens), sequence (P14416 whole entry, looked up): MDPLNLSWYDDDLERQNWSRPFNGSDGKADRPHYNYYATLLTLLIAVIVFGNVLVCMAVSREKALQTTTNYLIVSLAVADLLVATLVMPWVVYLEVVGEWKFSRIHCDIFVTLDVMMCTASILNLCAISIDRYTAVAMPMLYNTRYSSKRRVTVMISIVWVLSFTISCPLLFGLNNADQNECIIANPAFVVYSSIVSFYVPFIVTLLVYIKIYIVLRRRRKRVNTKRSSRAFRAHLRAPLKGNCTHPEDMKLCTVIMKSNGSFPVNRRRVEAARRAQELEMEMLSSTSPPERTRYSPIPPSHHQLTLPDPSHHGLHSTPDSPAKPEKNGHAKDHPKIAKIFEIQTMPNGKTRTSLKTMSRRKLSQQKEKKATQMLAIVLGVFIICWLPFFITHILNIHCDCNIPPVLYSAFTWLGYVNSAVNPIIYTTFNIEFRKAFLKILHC
In short: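 HEK293 cells stably expressing human DRD2, pre-treated with PDE inhibitor Ro20-1724 (0.1 mM final) and compound 10 min at room temperature, then stimulated with NKH477 (200nM […]) for 30 min. cAMP read by HTRF (665/620 nm).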

[17] = biological target: D(2) dopamine receptor (Homo sapiens) (UniProt P14416); test: Dopamine D2 receptor (DRD2) small molecule antagonists, cell-based qHTS assay (AID 1963595; active = well fitted inhibition curve with a large enough effect in the signal ratio in the repeat runs, with a control signal flat; the % refers to the signal ratio; note: potency is the fitted concentration of half-maximal effect)
In short: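 HEK293 cells stably expressing DRD2, preincubated with 0.1 mM Ro20-1724 and compounds 10 min, were stimulated with 200 nM NKH477 plus 12 nM quinpirole for 30 min at room temperature; cAMP measured by HTRF (665/620 nm).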

[18] = p53 small molecule agonists, cell-based qHTS assay with rat liver microsomes (AID 1963578)
In short: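 Metabolic activation is supplied by rat liver microsomes with NADPH (each 0.5 mg/mL final). p53RE-bla cells incubate with compound 16 h at 37 C; reporter activity is measured by LiveBLAzer fluorescence.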

[19] = biological target: Muscarinic acetylcholine receptor M1 (Homo sapiens) (UniProt P11229); test: Cholinergic receptor muscarinic 1 (CHRM1) small molecule agonists, cell-based qHTS assay (AID 1963589); note: nearly all actives have a fitted effect of over 35% in size
In short: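 Calcium flux read-out: kinetic fluorescence at 1 sec intervals after pin-tool compound addition to dye-loaded CHRM1-CHO cells (human M1). Agonist mode; 15 concentrations tested in triplicate independent runs.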

[20] = cAMP Responsive Elements (CRE) small molecule antagonists, cell-based qHTS assay (AID 1963591; active = well fitted inhibition curve with a large enough effect in the signal ratio in the repeat runs, not every such curve was filed as active; the % refers to the signal ratio)
In short: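 HEK293T CRE-bla; 18 h preincubation; compound pin-transfer; NKH477 0.25 uM final, 3 h, 37 C; LiveBLAzer FRET substrate 2 h RT.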

Structure (SMILES): O=C1c2cccc(O)c2C(=O)c2c(O)cccc21
- Potency [1]: inactive and 3.35 µM (active)
- Potency [2]: 27.6 µM (active)
- Potency [3]: inactive
- Potency [4]: inactive
- Potency [5]: inactive
- Potency [6]: inactive
- Potency [7]: inactive
- Potency [8]: inactive
- Potency [9]: inactive
- Potency [10]: inactive
- Potency [11]: inactive
- Potency [12]: inactive
- Potency [13]: inactive
- Potency [14]: inactive
- Potency [15]: inactive
- Potency [16]: inactive
- Potency [17]: inactive

Structure (SMILES): CC(=O)c1sc(C)nc1C
- Potency [1]: inactive
- Potency [2]: inactive
- Potency [3]: inactive
- Potency [5]: inactive
- Potency [18]: inactive
- Potency [6]: inactive
- Potency [7]: inactive
- Potency [8]: inactive
- Potency [9]: inactive
- Potency [10]: inactive
- Potency [11]: inactive
- Potency [12]: inactive
- Potency [19]: inactive
- Potency [13]: inactive
- Potency [14]: inactive
- Potency [16]: inactive
- Potency [17]: inactive

Structure (SMILES): CC(=O)/C=C/C1C(C)=CCCC1(C)C (stereo not given)
- Potency [1]: inactive
- Potency [2]: inactive
- Potency [3]: inactive
- Potency [4]: inactive
- Potency [6]: inactive
- Potency [7]: inactive
- Potency [8]: inactive
- Potency [10]: inactive
- Potency [12]: inactive
- Potency [19]: inactive
- Potency [13]: inactive
- Potency [20]: inactive
- Potency [14]: inactive
- Potency [15]: inactive
- Potency [16]: inactive
- Potency [17]: inactive

Structure (SMILES): CCCCC(CC)COC(=O)CC(C(=O)OCC(CC)CCCC)S(=O)(=O)O (stereo not given)
- Potency [1]: 26.3 µM (active)
- Potency [2]: inactive
- Potency [3]: inactive
- Potency [4]: inactive
- Potency [5]: inactive
- Potency [18]: inactive
- Potency [7]: 35 µM (active)
- Potency [8]: 39.2 µM (active)
- Potency [10]: inactive
- Potency [11]: 42 µM (active) and 43.6 µM (active)
- Potency [12]: inactive
- Potency [20]: inactive
- Potency [14]: inactive
- Potency [15]: inactive
- Potency [17]: inactive and 61.1 µM (active)

Structure (SMILES): CC(=O)N1CCN(c2ccc(O)cc2)CC1
- Potency [1]: inactive
- Potency [2]: inactive
- Potency [4]: inactive
- Potency [5]: inactive
- Potency [18]: inactive
- Potency [6]: inactive
- Potency [7]: inactive
- Potency [8]: inactive
- Potency [9]: inactive
- Potency [10]: inactive
- Potency [11]: inactive
- Potency [12]: inactive
- Potency [19]: inactive
- Potency [13]: inactive
- Potency [20]: inactive
- Potency [14]: inactive
- Potency [16]: inactive
- Potency [17]: inactive

Structure (SMILES): COc1ccc(C)cc1
- Potency [1]: inactive
- Potency [2]: inactive
- Potency [3]: inactive
- Potency [4]: inactive
- Potency [5]: inactive
- Potency [6]: inactive
- Potency [7]: inactive
- Potency [8]: inactive
- Potency [9]: inactive
- Potency [10]: inactive
- Potency [11]: inactive
- Potency [12]: inactive
- Potency [19]: inactive
- Potency [13]: inactive
- Potency [14]: inactive
- Potency [16]: inactive

Structure (SMILES): C=C[C@H]1CN2CC[C@H]1C[C@@H]2[C@@H](O)c1ccnc2ccc(OC)cc12
- Potency [1]: inactive
- Potency [2]: inactive
- Potency [3]: inactive
- Potency [4]: inactive
- Potency [6]: inactive
- Potency [7]: inactive
- Potency [8]: inactive
- Potency [10]: inactive
- Potency [12]: inactive
- Potency [19]: inactive
- Potency [13]: inactive
- Potency [20]: inactive
- Potency [14]: inactive
- Potency [15]: inactive
- Potency [16]: inactive
- Potency [17]: inactive
